This is an account of results in PubChem BioAssay.

The source made the active and inactive calls.

Experiment [1] can be described thus: E. coli DRC41 culture turbidity changes, primary screen, E. coli filamentation inducer project, strain DRC41, OD650, 48 h (AID 1152).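 Further: E. coli MC1000 strain DRC41 lacking acrAB efflux pump and sulA.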 The note with it: E. coli DRC41 (acrAB sulA), higher = more signal, called active from +8 up or from −8 down.
Experiment [2] in a line: small-molecule binders of probe aLefty1, primary screen, biochemical, small-molecule microarray, 635/667 nm fluorescence (AID 1153).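 Further: score merges spot fluorescence with signal-to-noise ratio from the scanned slide images.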 Particulars: higher = more signal.
Experiment [3] is described as follows: PSAC antagonists in infected red cells, primary screen, cell-based, P. falciparum Indochina, OD700, 1 h (AID 1154). The note with it: P. falciparum Indochina infected RBC osmotic lysis, higher = more signal, called active from +8 up or from −8 down.
A short description of experiment [4]: PSAC antagonists in infected red cells, primary screen, cell-based, P. falciparum Indochina, OD700, 2 h (AID 1155).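 Further: lysis reports solute entry through the parasite surface anion channel PSAC; channel blockers reduce lysis of infected cells.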 The note with it: P. falciparum Indochina infected erythrocytes, osmotic lysis OD700; higher = more signal, called active from +8 up or from −8 down.
Experiment [5] is described as follows: osmotic lysis modulators in infected erythrocytes, primary screen, PSAC antagonist project, cell-based, P. falciparum Indochina, OD700, 3 h (AID 1156). The note with it: higher = more signal, called active from +8 up or from −8 down.
Experiment [6] can be described thus: PSAC antagonists in infected red cells, primary screen, cell-based, P. falciparum Indochina, OD700, 18 h (AID 1157). Particulars: P. falciparum Indochina infected erythrocytes, osmotic lysis OD700, 18 h; higher = more signal, called active from +8 up or from −8 down.
A short description of experiment [7]: modulators of S6 phosphorylation in cells, primary screen, cell-based, A549, cytoblot, luminescence, serum-stimulated (AID 1158).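 Further: serum-stimulated A549 lung adenocarcinoma cells; signal is phosphorylated S6 detected by cytoblot immunostaining with HRP secondary.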 Particulars: A549 phospho-S6 cytoblot, 5 h, higher = more signal.
Experiment [8] has as its target NADPH oxidase 2 (Homo sapiens) (UniProt P04839). Nature of the experiment: NOX2-dependent H2O2 signal modulators, primary screen, NOX inhibitor project, cell-based, HEK293-NOX2, PMA-stimulated, Amplex Red fluorescence (AID 1159). Further: test concentration not given here. The note with it: 45 min, higher = more signal, called active from +8 up or from −8 down.
For experiment [9], the target named is NADPH oxidase 4 (Homo sapiens) (UniProt Q9NPH5). Nature of the experiment: NOX4-dependent H2O2 signal modulators, primary screen, NOX inhibitor project, cell-based, HEK293-NOX4, tetracycline-induced, Amplex Red fluorescence (AID 1160). The note with it: 45 min, higher = more signal, called active from +8 up or from −8 down.
Experiment [10] concerns the target NADPH oxidase 5 (Homo sapiens) (UniProt Q96PH1). Nature of the experiment: NOX5-dependent H2O2 signal modulators, primary screen, NOX inhibitor project, cell-based, HEK293-NOX5, Amplex Red fluorescence (AID 1161). The note with it: HEK293-NOX5, ionomycin, 45 min, higher = more signal.
Experiment [11] is described as follows: A549 cell viability effects, profiling panel, calcein-AM fluorescence, 48 h, basal (AID 1162). Further: test concentration not given here. The note with it: higher = more signal.
Experiment [12] in a line: adipocyte viability effects, profiling panel, cell-based, 3T3-L1 adipocytes, calcein-AM fluorescence, 48 h, basal (AID 1163). Further: test concentration not given here. The note with it: 3T3-L1 adipocytes viability, higher = more signal.
A short description of experiment [13]: HepG2 cell viability effects, profiling panel, calcein-AM fluorescence, 48 h, basal (AID 1164). Further: test concentration not given here. The note with it: higher = more signal.
Experiment [14] can be described thus: MM1S cell viability effects, profiling panel, calcein-AM fluorescence, 48 h, basal (AID 1165).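 Further: viability of MM1S multiple myeloma cells under basal unstimulated conditions; test concentration not given here.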 The note with it: higher = more signal.
Experiment [15] can be described thus: basal RPMI8226 viability, no added stimulus, profiling panel, cell-based, calcein-AM fluorescence, 48 h, PK04 Diversity Set (AID 1166).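 Further: cells grown under basal conditions without added stimulus; test concentration not given here.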 The note with it: RPMI8226 myeloma viability, higher = more signal.
The nature of experiment [16]: basal HepG2 mitochondrial membrane potential changes, profiling panel, cell-based, JC-1 fluorescence, 24 h, 100 nL compound (AID 1167). Further: test concentration not given here. The note with it: higher = more signal.
The nature of experiment [17]: basal 3T3-L1 adipocyte mitochondrial potential changes, profiling panel, cell-based, JC-1 fluorescence, 3T3-L1 adipocytes, 24 h, 100 nL compound (AID 1168). Further: test concentration not given here. Particulars: JC-1 mitochondrial fluorescence, higher = more signal, called active from +8 up or from −8 down.
Experiment [18] in a line: basal RPMI8226 mitochondrial membrane potential changes, profiling panel, cell-based, JC-1 fluorescence, 24 h, 100 nL compound (AID 1169). Further: test concentration not given here. Particulars: RPMI8226 myeloma, JC-1 mitochondrial potential fluorescence, higher = more signal.
A short description of experiment [19]: basal MM1S mitochondrial membrane potential changes, profiling panel, cell-based, JC-1 fluorescence, 24 h, 100 nL compound (AID 1170). Further: test concentration not given here. The note with it: higher = more signal.
The nature of experiment [20]: A549 lung cancer cell viability effects, profiling panel, resazurin fluorescence, 24 h, PK04 Diversity Set (AID 1171). Further: test concentration not given here. Particulars: higher = more signal, called active from +8 up or from −8 down. (In general: The colour change of resazurin is a common sign of viable cells or microbes.)

Sequence of NADPH oxidase 2 (Homo sapiens) (P04839 whole entry, looked up): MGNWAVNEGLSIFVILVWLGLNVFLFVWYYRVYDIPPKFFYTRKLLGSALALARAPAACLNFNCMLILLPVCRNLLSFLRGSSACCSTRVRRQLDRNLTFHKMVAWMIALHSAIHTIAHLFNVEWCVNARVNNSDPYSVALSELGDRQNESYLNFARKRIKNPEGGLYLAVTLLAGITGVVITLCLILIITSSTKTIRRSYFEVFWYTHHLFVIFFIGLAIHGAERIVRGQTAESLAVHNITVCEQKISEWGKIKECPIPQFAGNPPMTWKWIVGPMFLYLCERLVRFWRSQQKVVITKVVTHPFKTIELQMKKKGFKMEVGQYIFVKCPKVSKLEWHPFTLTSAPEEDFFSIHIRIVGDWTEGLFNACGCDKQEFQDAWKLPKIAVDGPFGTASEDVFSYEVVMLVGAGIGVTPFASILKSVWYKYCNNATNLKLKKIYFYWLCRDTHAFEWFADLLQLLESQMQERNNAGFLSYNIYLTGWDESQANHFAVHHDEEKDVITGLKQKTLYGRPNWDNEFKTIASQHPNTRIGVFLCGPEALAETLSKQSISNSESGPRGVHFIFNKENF
Sequence of NADPH oxidase 4 (Homo sapiens) (Q9NPH5 whole entry, looked up): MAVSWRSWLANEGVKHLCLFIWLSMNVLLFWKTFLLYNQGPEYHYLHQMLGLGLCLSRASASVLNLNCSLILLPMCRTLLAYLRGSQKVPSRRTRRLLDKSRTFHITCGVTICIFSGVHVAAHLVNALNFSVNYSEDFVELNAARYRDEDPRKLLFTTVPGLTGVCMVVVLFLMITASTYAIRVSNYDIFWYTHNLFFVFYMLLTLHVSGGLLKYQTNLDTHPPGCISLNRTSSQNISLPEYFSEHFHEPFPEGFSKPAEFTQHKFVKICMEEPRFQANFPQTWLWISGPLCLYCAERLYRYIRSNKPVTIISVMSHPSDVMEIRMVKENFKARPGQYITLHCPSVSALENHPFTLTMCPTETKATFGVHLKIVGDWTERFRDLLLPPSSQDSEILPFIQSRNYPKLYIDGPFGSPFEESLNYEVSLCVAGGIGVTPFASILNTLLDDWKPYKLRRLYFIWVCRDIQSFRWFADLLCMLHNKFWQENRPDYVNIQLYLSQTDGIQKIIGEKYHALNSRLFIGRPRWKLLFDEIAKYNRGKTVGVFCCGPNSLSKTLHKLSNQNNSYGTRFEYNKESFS
Sequence of NADPH oxidase 5 (Homo sapiens) (Q96PH1 whole entry, looked up): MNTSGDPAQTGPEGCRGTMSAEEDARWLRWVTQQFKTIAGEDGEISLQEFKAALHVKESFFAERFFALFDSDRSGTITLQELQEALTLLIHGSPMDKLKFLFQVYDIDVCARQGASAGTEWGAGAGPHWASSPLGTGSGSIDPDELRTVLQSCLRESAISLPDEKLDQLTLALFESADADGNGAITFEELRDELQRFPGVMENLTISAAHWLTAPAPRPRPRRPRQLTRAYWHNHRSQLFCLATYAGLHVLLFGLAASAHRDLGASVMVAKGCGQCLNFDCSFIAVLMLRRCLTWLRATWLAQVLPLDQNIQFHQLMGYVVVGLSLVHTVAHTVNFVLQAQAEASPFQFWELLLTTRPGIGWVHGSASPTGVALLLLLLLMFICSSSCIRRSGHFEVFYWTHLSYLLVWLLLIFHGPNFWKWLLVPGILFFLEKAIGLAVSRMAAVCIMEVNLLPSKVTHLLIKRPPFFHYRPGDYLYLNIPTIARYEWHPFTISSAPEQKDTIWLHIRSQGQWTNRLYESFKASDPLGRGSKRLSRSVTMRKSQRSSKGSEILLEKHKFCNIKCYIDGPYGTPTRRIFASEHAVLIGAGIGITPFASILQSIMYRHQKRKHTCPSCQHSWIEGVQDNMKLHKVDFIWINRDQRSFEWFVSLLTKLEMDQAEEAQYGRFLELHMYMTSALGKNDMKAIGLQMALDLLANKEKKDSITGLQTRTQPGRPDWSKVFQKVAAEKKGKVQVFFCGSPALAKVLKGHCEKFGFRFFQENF

With `O=C1C2C=CC(C(O)c3ccc(Br)cc3)N(n3cnnc3)C2C(=O)N1Cc1ccccc1` (stereo not given), the z-score is -2.21 (inactive) in experiment [1]; 0.922 (inactive) in experiment [3]; 1.16 (inactive) in experiment [4]; 0.107 (inactive) in [5]; 0.756 (inactive) in experiment [6]; -0.738 in experiment [7]. Besides, the z-score was 0.101 (inactive) in [8]; 2.59 (inactive) in experiment [9]; 0.964 in [10]; -1.71 in experiment [11]; -1 in [12]; -3.58 in experiment [13]. Further, the z-score in experiment [14] is -0.496; in experiment [15], -3.99; in experiment [16], -0.422; in experiment [17] it was 0.633 (inactive); in experiment [18] it was -0.212; in experiment [19], 0.00374. In experiment [20], the z-score is 0.0637 (inactive). In experiment [2], this compound showed a composite z-score of 0.152.
Regarding `[N-]=[N+]=NCc1ccccc1[C@@H]1OC(c2ccc(OCCCO)cc2)=N[C@]1(Cc1ccccc1)C(=O)O`, the z-score is -0.235 (inactive) in experiment [1]; 15.6 (active) in experiment [3]; 2.07 (inactive) in experiment [4]; -0.143 (inactive) in experiment [5]; 0.786 (inactive) in experiment [6]; -0.117 in experiment [7]. The z-score in experiment [8] is 0.174 (inactive); in experiment [9], 1.1 (inactive); in [10], 1.74; in experiment [11] it was 0.211; in experiment [12] it was 0.333; in experiment [13] it was 0.865. For the same compound, the z-score in experiment [14] was 0.229; in experiment [15], -0.767; in [16] it was -0.00992; in experiment [17], -1.01 (inactive); in [18] it was -0.0434; in experiment [19], -0.969. Moreover, the z-score in experiment [20] is 0.45 (inactive). In addition, in experiment [2], the composite z-score was 0.0429.
With `CCCCN1CC=CC23O[C@@H]4C=CCCOC(=O)C4[C@H]2C(=O)N(CCCO)[C@@H]3C1=O` (stereo not given in full), the z-score was 0.62 (inactive) in experiment [1]; 0.158 (inactive) in experiment [3]; -1.01 (inactive) in experiment [4]; 0.224 (inactive) in [5]; -1.34 (inactive) in experiment [6]; 0.243 in experiment [7]. Also, the z-score in experiment [8] was -0.168 (inactive); in experiment [9], -1.73 (inactive); in experiment [10] it was -1.34; in experiment [11], 0.146; in experiment [12], 1.53; in experiment [13], -0.365. The z-score in experiment [14] is 0.438; in experiment [15], -0.913; in [16], -0.798; in experiment [17], -0.562 (inactive); in experiment [18] it was -0.781; in experiment [19] it was -0.148. Further, the z-score in experiment [20] is -0.834 (inactive). Further, in [2], the composite z-score is -0.321.
Regarding `COc1ccc([Si](C)(C)[C@@H]2[C@@H](CCO)O[C@]3(C(=O)N(Cc4cccc(N(C=O)c5ccccc5)c4)c4ccccc43)[C@H]2C)cc1`, the z-score in experiment [1] was 0.313 (inactive); in experiment [3] it was 4.07 (inactive); in experiment [4] it was 0.49 (inactive); in experiment [5], 2.32 (inactive); in [6], -1.17 (inactive); in experiment [7], 0.62. For the same compound, the z-score in [8] was 0.773 (inactive); in experiment [9], -0.249 (inactive); in [10], -0.78; in [11] it was -1.54; in experiment [12], 1.72; in experiment [13], -0.854. The z-score was -1.12 in experiment [14]; -1.68 in experiment [15]; 0.719 in [16]; -0.0903 (inactive) in experiment [17]; -0.881 in experiment [18]; 0.0823 in experiment [19]. Moreover, the z-score in [20] was -2.24 (inactive). The compound also showed a composite z-score in experiment [2] of 0.0811.
